TGFb SMAD3 inh: qHTS for Inhibitors of TGF-b; HepG2 CAGA-GFP TGF-b/SMAD3 reporter, GFP fluorescence, 18 h; TGF-beta stimulated, 500 pg/mL final; Potency, µM (highest dose often 46.1 µM), inactives show at the highest dose activity, negative = inhibition, most hits filed as inhibitors; 1.2% of 410,000 active; AID 588855, 2011; further: on the % scale 0 is the no-effect control and ±100 the full control effect; nearly all actives have a fitted effect of over 65% in size
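Inhibition of TGF-beta-driven CAGA-GFP reporter expression in HEPG2 cells is measured by cellular GFP fluorescence after 18 h stimulation with 500 pg/mL recombinant TGF-beta in 1% FBS medium at 37 degrees C.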
S2 tox: Viability Counterscreen for Primary qHTS for Inhibitors of ATXN expression; Potency, µM (series often up to 56.7 µM), most hits filed as cytotoxic; S2 cells (HEK-293 line with an ATXN2-luciferase reporter) viability, CellTiter-Fluor protease fluorescence, 24 h; 0.49% of 400,000 active; further: nearly all actives have a fitted effect of over 40% in size
ATXN2 expr inh: Primary qHTS for Inhibitors of ATXN expression; HEK-293 ATXN2-luciferase reporter, luminescence, 24 h; Potency, µM (doses to about 57 µM), for the others: at the highest dose activity change, negative = inhibition, actives largely listed as inhibitors; 0.72% of 360,000 active; AID 1745845, 2022; further: on the % scale 0 is the no-effect control and ±100 the full control effect; nearly all actives have a fitted effect of over 55% in size
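ATXN2-luciferase reporter cells (luciferase flanked by upstream and downstream ATXN2 gene portions) were treated 24 h at 37 °C with compounds at up to 57 uM. SteadyGlo luminescence gave expression; GF-AFC fluorescence gave viability.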
HT1080-NT tox: qHTS for induction of synthetic lethality in tumor cells producing 2HG: qHTS for the HT-1080-NT fibrosarcoma cell line; Potency, µM (top dose mostly 46.1 µM), for the others: at the top dose activity, negative = less viability, hits mostly cytotoxic; 1.6% of 360,000 active; HT-1080-NT fibrosarcoma viability, CellTiter-Glo ATP luminescence, 48 h;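 further: NT is the 2HG producing partner of a matched IDH1 knockdown line; 0% = DMSO-treated cells and -100% = media-only wells without cells; nearly all actives have a fitted effect of over 55% in size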
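HT-1080-NT; 750 cells/well; 5% FBS RPMI; 48 h compound, 37 degrees C; CellTiter-Glo luminescence; curve fitting and curve-class assignment.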
HT1080 IDH1KD tx: qHTS for induction of synthetic lethality in tumor cells producing 2HG: qHTS for the HT-1080-IDH1KD cell line. HT-1080 IDH1 knockdown viability, ATP luminescence, 48 h. Potency, µM (series often up to 46.1 µM), for the others: at the top dose activity, negative = toxicity, most hits filed as cytotoxic. 2% of 360,000 active;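 further: 0% = DMSO wells and -100% = cell-free medium wells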
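Luminescent ATP read-out (CellTiter-Glo, 10 min at room temperature) after 48 h compound exposure at 37 °C gave viability of IDH1-knockdown HT-1080 cells. Activity was normalised to DMSO and cell-free wells, then fitted as concentration-response curves.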
HepG2 viability: qHTS for Inhibitors of TGF-b: Cytotox Counterscreen; 0.76% of 410,000 active; Potency, µM (titrated, usually from 46.1 µM), for the others: at the highest dose activity change, negative = cytotoxicity, hits mostly cytotoxic; HepG2 CAGA-GFP viability, ATP luminescence, 18 h
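HepG2 CAGA-GFP cells (1000/well, DMEM with 1% FBS) received compound, then TGF-beta at 500 pg/mL final, and were incubated 18 hours at 37 degrees C. Viability was read by CellTiter-Glo luminescence. Media-only wells were set as complete cell-killing and DMSO as no toxicity.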
An asterisk follows results filed as active; [ ] = dose if it differs, or a comment. Shown are actives, neighbours in structure and some others; about 3.8% of the full set was active somewhere. The call rests on the fitted dose curve; in most records, active means well fitted curve in the direction sought with a large enough effect; inconclusive means small, poorly fitted or top-dose-only effect, or another doubt; inactive means no such curve, though single readings can be large; an effect the other way counts as inactive or inconclusive. Potency means the concentration at half of the fitted maximal effect.

What do the screens show for `COC(=O)c1cc(Cl)c(NC(=O)c2ccc(C(C)(C)C)cc2)cc1OC`?
TGFb SMAD3 inh: -21%; S2 tox: inactive; ATXN2 expr inh: 37%; HT1080-NT tox: inconclusive; HT1080 IDH1KD tx: 11µM*; HepG2 viability: -2%

How did O=C(NCCCN1CCCCCC1)c1ccc2c(Cl)c3c(nc2c1)CCCC3 do in these assays?
TGFb SMAD3 inh: inconclusive; S2 tox: inconclusive; ATXN2 expr inh: -4%; HT1080-NT tox: -9%; HT1080 IDH1KD tx: inconclusive; HepG2 viability: -47%

Results for COc1cc(/C=C2/CC/C(=C/c3ccc(O)c(OC)c3)C2=O)ccc1O ?
TGFb SMAD3 inh: -7%; S2 tox: inactive; ATXN2 expr inh: -3%; HT1080-NT tox: 18µM*; HT1080 IDH1KD tx: 21µM*; HepG2 viability: -33%

What do the screens show for `COc1cc(/C=C2\COC/C(=C\c3ccc(O)c(OC)c3)C2=O)ccc1O`?
TGFb SMAD3 inh: 6.3µM*; ATXN2 expr inh: inconclusive; HT1080-NT tox: inconclusive; HT1080 IDH1KD tx: inconclusive; HepG2 viability: -23%

What do the screens show for `COCc1nc2ccccc2n1Cc1ccc(C(C)(C)C)cc1`?
TGFb SMAD3 inh: 10µM*; S2 tox: inconclusive; ATXN2 expr inh: 2%; HepG2 viability: -59%

How did Nc1c(C(=O)NCc2ccccc2)c2nc3ccccc3nc2n1-c1ccc2c(c1)OCO2 do in these assays?
TGFb SMAD3 inh: 7%; S2 tox: inactive; ATXN2 expr inh: 22µM*; HT1080-NT tox: 6%; HT1080 IDH1KD tx: inconclusive; HepG2 viability: 3%

How did Cc1ccc(NC(=O)c2cc3c([nH]c2=O)CC(c2ccccc2)CC3=O)cc1 (stereo not given) do in these assays?
TGFb SMAD3 inh: -2%; HepG2 viability: -8%

Results for O=C(Nc1nsc(-c2ccccc2)n1)c1ccc(F)cc1 ?
TGFb SMAD3 inh: -5%; S2 tox: inactive; ATXN2 expr inh: 35%; HT1080-NT tox: -1%; HT1080 IDH1KD tx: 8%; HepG2 viability: 2.8µM*

How did O=C(O)[C@H]1O[C@H](Oc2cc3oc(-c4ccccc4)cc(=O)c3c(O)c2O)[C@H](O)[C@@H](O)[C@H]1O do in these assays?
ATXN2 expr inh: -19%

Results for CCn1c(-c2ccccc2F)nc2cc(C(=O)N3CCCC(CO)C3)cc(NC(C)=O)c21 (stereo not given) ?
S2 tox: inactive

What do the screens show for `CC1(C(=O)NCc2ccc(F)c(F)c2)Cc2c(-c3cccc(C(N)=O)c3)ccnc2O1` (stereo not given)?
TGFb SMAD3 inh: 7%; S2 tox: inconclusive; ATXN2 expr inh: -2%; HT1080-NT tox: 26µM*; HT1080 IDH1KD tx: 10µM*; HepG2 viability: -19%

What do the screens show for `COc1ccccc1C(=O)Nc1ccc2c(c1)nc(CCNC(=O)c1ccco1)n2C`?
TGFb SMAD3 inh: inconclusive; S2 tox: inactive; ATXN2 expr inh: -14%; HT1080-NT tox: inconclusive; HT1080 IDH1KD tx: 4.6µM*; HepG2 viability: -14%

What do the screens show for `COc1cc(-c2coc3c(C(=O)NC4CCCCC4)cccc23)ccc1O`?
TGFb SMAD3 inh: -5%; S2 tox: inconclusive; ATXN2 expr inh: inconclusive; HT1080-NT tox: 16µM*; HT1080 IDH1KD tx: 21µM*; HepG2 viability: -33%

Screening results deposited in PubChem by National Center for Advancing Translational Sciences (NCATS).
